Data as given in PubChem BioAssay AID1159580 (chemical genetic matrix, 2015).
Where “and” joins values, the source holds several entries; their conditions need not be identical. Equal values may be shown once. About 2,000 (36%) of roughly 5,500 compounds were called active. About 18% were inconclusive and are not listed. No stated cut-off is given here; in the data, active means normalized growth mostly below about 0.91 (no sharp cut-off); inconclusive means no clear call, values can overlap the other calls; inactive means mostly above about 0.92. The list shows a part of the results.

Assay: chemical genetic growth profiling, strain panel (AID 1159580);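 further: tested at 20 µM; growth read once vehicle control cultures reached saturation at 30 °C; 1 = growth at the plate median or of vehicle wells; lower values mean less growth of the strain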
Details: S. cerevisiae deletion strains, growth OD

Measured: normalized growth

CC1(C)C2CC(=O)[C@]3(C)C(CC[C@@]4(C)[C@H](c5ccoc5)OC(=O)C5OC543)[C@@]2(C)[C@@H](O)C[C@H]1O (stereo not given in full)
inactive: locus YAL021C, strain ccr4, active compounds read low 0.987 | locus YAL026C, strain drs2, active compounds read low 1.01 | locus YAL030W, strain snc1, active compounds read low 1 | locus YBL061C, strain skt5, active compounds read low 1.01 | locus YBR009C, strain hhf1, active compounds read low 1.02 | locus YBR021W, strain FUR4, active compounds read low 1 | locus YBR023C, strain chs3, active compounds read low 1.01 | locus YBR171W, strain sec66, active compounds read low 1.03 | locus YBR229C, strain ROT2, active compounds read low 1.01 | locus YBR231C, strain swc5, active compounds read low 1.01 | locus YBR279W, strain paf1, active compounds read low 1 | locus YCL011C, strain gbp2, active compounds read low 1.01 | locus YCL016C, strain dcc1, active compounds read low 1.01 | locus YCL029C, strain bik1, active compounds read low 1.02 | locus YCL069W, strain vba3, active compounds read low 1.02 | locus YCR088W, strain abp1, active compounds read low 1.01 | locus YDL005C, strain med2, active compounds read low 1 | locus YDL035C, strain GPR1, active compounds read low 1.08 | locus YDL040C, strain nat1, active compounds read low 1 | locus YDL074C, strain BRE1, active compounds read low 1.09 | locus YDL101C, strain DUN1, active compounds read low 1.02 | locus YDL134C, strain PPH21, active compounds read low 1.04 | locus YDL185W, strain tfp1, active compounds read low 0.996 | locus YDL192W, strain arf1, active compounds read low 1.01 | locus YDR001C, strain nth1, active compounds read low 1 | locus YDR069C, strain doa4, active compounds read low 0.995 | locus YDR101C, strain arx1, active compounds read low 0.98 | locus YDR137W, strain rgp1, active compounds read low 1.02 | locus YDR159W, strain sac3, active compounds read low 1.03 | locus YDR162C, strain NBP2, active compounds read low 1.05 | locus YDR195W, strain ref2 0.968 | locus YDR297W, strain sur2, active compounds read low 1.01 | locus YDR318W, strain mcm21, active compounds read low 1 | locus YDR334W, strain swr1, active compounds read low 1 | locus YDR335W, strain msn5, active compounds read low 1.01 | locus YDR388W, active compounds read low 0.976 | locus YDR392W, strain spt3, active compounds read low 1.01 | locus YDR502C, strain sam2, active compounds read low 1.01 | locus YEL003W, strain gim4, active compounds read low 1.01 | locus YEL037C, strain rad23, active compounds read low 1 | locus YEL061C, strain CIN8 (second series), active compounds read low 0.994 | locus YER015W, strain faa2, active compounds read low 0.997 | locus YER016W, strain bim1, active compounds read low 1.01 | locus YER110C, active compounds read low 0.988 | locus YER111C, strain swi4, active compounds read low 1.01 | locus YER155C, strain BEM2 (second series), active compounds read low 1.02 | locus YER155C, strain BEM2, active compounds read low 1 | locus YER167W, strain BCK2, active compounds read low 1.01 | locus YFR010W, strain ubp6, active compounds read low 0.994 | locus YGL078C, strain dbp3, active compounds read low 0.987 | locus YGL086W, strain mad1, active compounds read low 1 | locus YGL167C, strain pmr1, active compounds read low 1 | locus YGL173C, strain kem1, active compounds read low 1.01 | locus YGL227W, strain vid30, active compounds read low 1.03 | locus YGL240W, strain doc1, active compounds read low 1.01 | locus YGL248W, strain PDE1, active compounds read low 1.06 | locus YGL253W, strain hxk2, active compounds read low 1 | locus YGR078C, strain PAC10, active compounds read low 1.05 | locus YGR135W, strain pre9, active compounds read low 1 | locus YGR252W, strain gcn5, active compounds read low 0.913 | locus YHR013C, strain ard1, active compounds read low 1.02 | locus YHR027C, strain rpn1, active compounds read low 0.985 | locus YHR030C, strain SLT2, active compounds read low 1.02 and 1.04 | locus YHR079C, strain IRE1 (second series), active compounds read low 0.985 | locus YHR079C, strain IRE1, active compounds read low 1.03 | locus YHR094C, strain hxt1, active compounds read low 0.982 | locus YHR129C, strain ARP1, active compounds read low 1.03 | locus YHR142W, strain chs7, active compounds read low 0.989 | locus YHR200W, strain rpn10, active compounds read low 0.996 | locus YIL066C, strain RNR3, active compounds read low 1.02 | locus YIL073C, strain SPO22, active compounds read low 1.12 | locus YIL125W, strain kgd1, active compounds read low 0.992 | locus YIR030C, strain dcg1, active compounds read low 0.985 | locus YJL092W, strain hpr5, active compounds read low 1 | locus YJL095W, strain BCK1 (second series), active compounds read low 1.02 | locus YJL095W, strain BCK1, active compounds read low 1.07 and 1.01 | locus YJL115W, strain asf1, active compounds read low 0.999 | locus YJL129C, strain trk1, active compounds read low 1.02 | locus YJL134W, strain LCB3, active compounds read low 1.01 | locus YJL154C, strain vps35, active compounds read low 0.999 | locus YJL164C, strain tpk1, active compounds read low 1.01 | locus YJL166W, strain qcr8, active compounds read low 1.01 | locus YJL168C, strain set2, active compounds read low 1 | locus YJL187C, strain SWE1 (second series), active compounds read low 1.03 | locus YJL187C, strain SWE1, active compounds read low 1.01 | locus YJR066W, strain TOR1, active compounds read low 0.964 | locus YKL009W, strain mrt4, active compounds read low 0.998 | locus YKL068W, active compounds read low 0.984 | locus YKL085W, strain MDH1 (second series), active compounds read low 0.989 | locus YKL085W, strain MDH1, active compounds read low 0.989 | locus YKL160W, strain elf1, active compounds read low 1.02 | locus YKL190W, strain CNB1, active compounds read low 1.01 | locus YKR001C, strain vps1, active compounds read low 0.997 | locus YKR026C, strain gcn3, active compounds read low 1.01 | locus YKR091W, strain srl3, active compounds read low 1.01 | locus YLL001W, strain dnm1, active compounds read low 0.999 | locus YLL026W, active compounds read low 1 | locus YLL041C, strain sdh2, active compounds read low 0.997 | locus YLR027C, strain aat2, active compounds read low 1.01 | locus YLR039C, strain RIC1, active compounds read low 1.17 | locus YLR058C, strain SHM2, active compounds read low 1.03 | locus YLR102C, strain apc9, active compounds read low 0.989 | locus YLR113W, strain HOG1, active compounds read low 0.988 | locus YLR221C, strain rsa3, active compounds read low 1.01 | locus YLR258W, strain gsy2, active compounds read low 1.01 | locus YLR262C, strain YPT6 (second series), active compounds read low 1.01 | locus YLR268W, strain sec22, active compounds read low 1.02 | locus YLR320W, strain mms22, active compounds read low 1 | locus YLR342W, strain FKS1 (second series), active compounds read low 1.04 | locus YLR342W, strain FKS1, active compounds read low 1.02 | locus YLR357W, strain rsc2, active compounds read low 1.01 | locus YLR370C, strain arc18, active compounds read low 0.996 | locus YLR371W, strain rom2, active compounds read low 0.992 | locus YLR384C, strain iki3, active compounds read low 0.99 | locus YLR418C, strain cdc73, active compounds read low 0.974 | locus YML016C, strain PPZ1, active compounds read low 1.01 | locus YML032C, strain rad52, active compounds read low 0.986 | locus YML120C, strain ndi1, active compounds read low 1.01 | locus YML124C, strain tub3, active compounds read low 0.992 | locus YMR058W, strain fet3, active compounds read low 1 | locus YMR078C, strain ctf18, active compounds read low 0.988 | locus YMR125W, strain sto1, active compounds read low 1.01 | locus YMR129W, active compounds read low 1 | locus YMR205C, strain PFK2, active compounds read low 1.03 | locus YMR223W, strain ubp8, active compounds read low 0.985 | locus YMR231W, strain pep5, active compounds read low 1.01 | locus YMR263W, strain SAP30, active compounds read low 1.01 | locus YMR307W, strain GAS1, active compounds read low 1.15 | locus YNL067W, strain RPL9B, active compounds read low 1.02 | locus YNL071W, strain lat1, active compounds read low 1 | locus YNL153C, strain GIM3, active compounds read low 1.06 | locus YNL183C, strain NPR1, active compounds read low 0.967 | locus YNL209W, strain ssb2, active compounds read low 0.997 | locus YNL233W, strain BNI4, active compounds read low 1.06 | locus YNL248C, strain rpa49, active compounds read low 1 | locus YNL250W, strain rad50, active compounds read low 1.03 | locus YNL271C, strain bni1, active compounds read low 0.968 | locus YNL298W, strain CLA4, active compounds read low 0.991 | locus YNL307C, strain MCK1, active compounds read low 0.987 | locus YNL322C, strain KRE1 (second series), active compounds read low 1.03 | locus YNR049C, strain mso1, active compounds read low 0.997 | locus YNR052C, strain pop2, active compounds read low 0.975 | locus YOL012C, strain htz1 1.54 | locus YOL147C, strain pex11, active compounds read low 0.982 | locus YOR001W, strain rrp6, active compounds read low 1.01 | locus YOR061W, strain CKA2, active compounds read low 1.01 | locus YOR069W, strain VPS5, active compounds read low 1.01 | locus YOR070C, strain gyp1, active compounds read low 1 | locus YOR080W, strain dia2, active compounds read low 0.999 | locus YOR083W, strain WHI5, active compounds read low 1.02 | locus YOR106W, strain vam3, active compounds read low 1.01 | locus YOR136W, strain idh2, active compounds read low 0.986 | locus YOR144C, strain elg1, active compounds read low 0.979 | locus YOR184W, strain ser1, active compounds read low 1.01 | locus YOR231W, strain MKK1, active compounds read low 1.03 | locus YOR265W, strain rbl2, active compounds read low 0.983 | locus YOR270C, strain vph1, active compounds read low 0.904 | locus YOR290C, strain snf2, active compounds read low 1.02 | locus YOR316C, strain cot1, active compounds read low 0.979 | locus YPL051W, strain arl3, active compounds read low 0.994 | locus YPL078C, strain atp4, active compounds read low 1.03 | locus YPL106C, strain sse1, active compounds read low 1.02 | locus YPL240C, strain hsp82, active compounds read low 1 | locus YPL241C, strain CIN2, active compounds read low 1.02 | locus YPL256C, strain CLN2, active compounds read low 1.03 | locus YPR119W, strain clb2, active compounds read low 0.978 | locus YPR141C, strain kar3, active compounds read low 0.99 | locus YPR163C, strain tif3, active compounds read low 0.997 | locus YPR167C, strain met16, active compounds read low 1 | strain wtn01, active compounds read low 1
